From PubChem BioAssay (NCI) come the findings set out here.

Some test systems named below: SR leukemia; RPMI-8226 leukemia; OVCAR-8 ovarian; OVCAR-5 ovarian; OVCAR-4 ovarian; SK-OV-3 ovarian; IGROV1 ovarian; OVCAR-3 ovarian; HS 578T breast; NCI/ADR-RES ovarian; T-47D breast; BT-549 breast; MDA-MB-435 melanoma; SW-620 colon; MCF7 breast; HCC-2998 colon; KM12 colon; MDA-MB-468 breast; HCT-116 colon.
Experiment in all cases: NCI-60 one-dose screen, 48 h (100 = growth as untreated, 0 = no growth, -100 = all killed)
Common to all, as to conditions: 10 µM

Molecules are shown by their SMILES. About 83,000 compounds went through this panel and 20% of them were active in at least one assay; those are over-represented in the sample as a whole.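 A percent growth of 40 corresponds to 60% growth inhibition; 0 means no net growth; -100 means all cells died. Active threshold: below 10.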 Values without a mark were called inactive. Active and inactive are the calls of the source.

For the molecule `OCCNc1oc(-c2ccccc2)nc1[P+](c1ccccc1)(c1ccccc1)c1ccccc1`, the growth in the test on SR leukemia was 1.42% (active); with RPMI-8226 leukemia, 3.91% (active); in the test with OVCAR-8 ovarian, 7.35% (active); in the test on OVCAR-5 ovarian, 31.2%; in the test with OVCAR-4 ovarian it was 10.2%; in the test on SK-OV-3 ovarian, -3.42% (active). Also, the growth in the test with IGROV1 ovarian is -12.9% (active); in the test with OVCAR-3 ovarian, -9.22% (active); in the test on HS 578T breast it was -3.9% (active); in the test with NCI/ADR-RES ovarian, 99%; in the test with T-47D breast, 4.49% (active); in the test on BT-549 breast, -27.9% (active). The growth in the test with MDA-MB-435 melanoma is 4.92% (active); with SW-620 colon, 13.5%; in the test with MCF7 breast, 2.37% (active); with HCC-2998 colon, 9.06% (active); in the test on KM12 colon, -35.9% (active); in the test with MDA-MB-468 breast, -43.2% (active).

As for `CCOC(=O)C1=C(N)N(c2ccc(C)cc2)C2=C(C(=O)CC(C)(C)C2)C1c1ccccc1OC` (stereo not drawn), the growth in the test on SR leukemia is 92.1%; in the test with RPMI-8226 leukemia it was 96.2%; in the test on OVCAR-8 ovarian it was 110%; with OVCAR-5 ovarian it was 104%; in the test on OVCAR-4 ovarian, 108%; in the test with SK-OV-3 ovarian, 103%. The growth with IGROV1 ovarian was 98.6%; in the test with OVCAR-3 ovarian it was 118%; in the test with HS 578T breast it was 102%; in the test on T-47D breast, 97.8%; with BT-549 breast it was 95.7%; in the test on MDA-MB-435 melanoma, 111%. Besides, the growth is 105% in the test on SW-620 colon; 93.5% in the test on MCF7 breast; 103% in the test with HCT-116 colon; 106% with HCC-2998 colon; 108% in the test on KM12 colon; 101% in the test on MDA-MB-468 breast.

Consider `COc1ccc(C(=O)/C=C/c2ccc(Cl)c(C(F)(F)F)c2)cc1S(N)(=O)=O`, for which the growth in the test on SR leukemia was 8.87% (active); in the test on RPMI-8226 leukemia, 2.54% (active); in the test with OVCAR-8 ovarian, -73.4% (active); in the test with OVCAR-5 ovarian, -100% (active); with OVCAR-4 ovarian, -99.7% (active); in the test on SK-OV-3 ovarian, 9.96% (active). Also, the growth was -91.5% (active) in the test with IGROV1 ovarian; -66.5% (active) in the test on OVCAR-3 ovarian; -41.3% (active) in the test with HS 578T breast; -44% (active) in the test with NCI/ADR-RES ovarian; -82.6% (active) in the test on T-47D breast; -96.4% (active) in the test with MDA-MB-435 melanoma. Also, the growth with SW-620 colon is -94.7% (active); in the test with MCF7 breast it was -93.6% (active); with HCC-2998 colon, -88.3% (active); in the test on KM12 colon, -43.7% (active); with MDA-MB-468 breast, -93.4% (active).

Take `O=c1c2ccccc2nc(COc2ccccc2)n1/N=C/c1ccc(N2CCOCC2)cc1`: the growth in the test on SR leukemia is 95.1%; with RPMI-8226 leukemia it was 88.8%; with OVCAR-8 ovarian it was 33.1%; in the test on OVCAR-5 ovarian, 93.3%; with OVCAR-4 ovarian, 40.4%; with SK-OV-3 ovarian, 64.5%. Also, the growth in the test with IGROV1 ovarian was 56.9%; with OVCAR-3 ovarian, 85.2%; in the test with HS 578T breast it was 41.2%; in the test with T-47D breast, 92.9%; in the test on BT-549 breast it was 76.8%; in the test with MDA-MB-435 melanoma, 99.3%. For the same molecule, the growth is 97.6% with SW-620 colon; 77.6% with MCF7 breast; 52.5% in the test with HCT-116 colon; 99.2% in the test on HCC-2998 colon; 90.7% in the test with KM12 colon; 117% in the test with MDA-MB-468 breast.

On to `C=C1CCC2C3(C)COC(c4cc(F)cc(F)c4)OC3CCC2(C)C1C/C=C1/C(=O)OCC1O` (stereo not drawn), for which the growth with SR leukemia was 7.75% (active); in the test with RPMI-8226 leukemia, 14.1%; in the test with OVCAR-8 ovarian, -83.1% (active); in the test with OVCAR-5 ovarian, -21.3% (active); in the test on OVCAR-4 ovarian, -11% (active); in the test with SK-OV-3 ovarian it was 25%. Also, the growth in the test with IGROV1 ovarian is -49.8% (active); in the test on OVCAR-3 ovarian, -76.9% (active); in the test on HS 578T breast it was -24.1% (active); in the test on NCI/ADR-RES ovarian, -11.1% (active); with T-47D breast it was -50.1% (active); in the test with MDA-MB-435 melanoma, -64.2% (active). Also, the growth in the test with SW-620 colon was -61.9% (active); with MCF7 breast it was -45.8% (active); with HCT-116 colon, -69.2% (active); in the test on HCC-2998 colon it was -79.9% (active); with MDA-MB-468 breast it was -58.2% (active).

As to `COc1ccc2cc([C@H](C)C(=O)NCc3ccccc3)ccc2c1`, the growth in the test with SR leukemia is 29.8%; in the test on RPMI-8226 leukemia, 25.1%; with OVCAR-8 ovarian it was 32.7%; with OVCAR-5 ovarian it was 53.8%; in the test with OVCAR-4 ovarian, 53.5%; in the test on SK-OV-3 ovarian it was 40.6%. Further, the growth in the test with IGROV1 ovarian is 46.9%; in the test on OVCAR-3 ovarian, 19.9%; with HS 578T breast, 16.8%; in the test with T-47D breast it was 41.5%; with BT-549 breast, 42.8%; in the test on MDA-MB-435 melanoma it was -13.2% (active). The growth with SW-620 colon is 29.3%; in the test with MCF7 breast, 22.5%; in the test with HCT-116 colon, 37%; in the test on HCC-2998 colon, 50.7%; in the test with KM12 colon it was 39.1%; in the test with MDA-MB-468 breast, -20.3% (active).

In the case of `CN(C)c1ccc(/C=C/c2nc3ccccc3c(=O)n2CC(=O)Nc2ccc(Cl)cc2)cc1`, the growth was 81.2% in the test with SR leukemia; 88.1% with RPMI-8226 leukemia; 2.8% (active) with OVCAR-8 ovarian; 75.4% in the test on OVCAR-5 ovarian; 7.27% (active) with OVCAR-4 ovarian; 84.8% in the test with SK-OV-3 ovarian. In addition, the growth was 88.3% in the test with IGROV1 ovarian; 42.2% in the test with OVCAR-3 ovarian; 17.1% in the test on HS 578T breast; 22.4% with NCI/ADR-RES ovarian; 75.1% with T-47D breast; 26.6% in the test on BT-549 breast. Also, the growth with MDA-MB-435 melanoma was 68.8%; with SW-620 colon it was 61.9%; in the test with MCF7 breast it was 27.9%; with HCC-2998 colon, 68%; in the test on KM12 colon, 55.1%; in the test on MDA-MB-468 breast, 31.3%.

Turning to `COc1ccc(C(=O)Nc2sc3c(c2C#N)CCC(=O)C3)cc1C(F)(F)F`, the growth with SR leukemia was 0.622% (active); in the test with RPMI-8226 leukemia, 4.37% (active); with OVCAR-8 ovarian, 2.79% (active); in the test with OVCAR-5 ovarian, 35.3%; with OVCAR-4 ovarian it was 21.7%; with SK-OV-3 ovarian it was -3.75% (active). The growth with IGROV1 ovarian was 13.7%; in the test on OVCAR-3 ovarian, -6.94% (active); with HS 578T breast, -11.7% (active); with T-47D breast, -51.2% (active); in the test on BT-549 breast it was -58.3% (active); in the test with MDA-MB-435 melanoma, -21.7% (active). Besides, the growth was -30.7% (active) in the test on SW-620 colon; -10.1% (active) in the test on MCF7 breast; 0.735% (active) in the test with HCT-116 colon; 6.84% (active) with HCC-2998 colon; 10.4% with KM12 colon; -38.9% (active) with MDA-MB-468 breast.

On to `O=C(/C=C/Nc1ccccc1)c1ccc2c(c1)Nc1ccccc1S2`, for which the growth in the test with SR leukemia was 87.8%; with RPMI-8226 leukemia it was 90.9%; in the test with OVCAR-8 ovarian, 33.5%; in the test on OVCAR-5 ovarian, 87.7%; in the test with OVCAR-4 ovarian it was 49.2%; in the test on SK-OV-3 ovarian, 86.3%. Besides, the growth in the test on IGROV1 ovarian was 87.3%; in the test on HS 578T breast, 63%; in the test with NCI/ADR-RES ovarian, 61.2%; in the test on T-47D breast, 78.1%; in the test on BT-549 breast it was 95.6%; in the test with MDA-MB-435 melanoma, 85%. The growth is 89.3% in the test on SW-620 colon; 68.6% with MCF7 breast; 79.2% in the test on HCT-116 colon; 95.4% in the test on HCC-2998 colon; 87% with KM12 colon; 61.5% in the test on MDA-MB-468 breast.

Turning to `CN1C(=O)N(C)C2SC(N/N=C/c3ccccc3F)=NC21` (stereo not drawn), the growth in the test with SR leukemia is 16.4%; in the test with RPMI-8226 leukemia, 90.9%; in the test with OVCAR-8 ovarian it was 88.4%; with OVCAR-5 ovarian it was 86.7%; in the test with OVCAR-4 ovarian, 92.7%; in the test on SK-OV-3 ovarian it was 88%. For the same molecule, the growth is 56.6% in the test with IGROV1 ovarian; 6.19% (active) in the test on OVCAR-3 ovarian; 85.6% in the test on HS 578T breast; 64.3% in the test on T-47D breast; 45.4% in the test with BT-549 breast; -16.6% (active) in the test with MDA-MB-435 melanoma. Moreover, the growth in the test on SW-620 colon was 47.4%; with MCF7 breast, 32%; in the test on HCT-116 colon it was 37.5%; in the test with HCC-2998 colon, 88.5%; in the test with KM12 colon, 45.2%; in the test on MDA-MB-468 breast, 0.576% (active).

Regarding `COc1ccc(NC(=O)Nc2ccc(OCC(=O)N=Nc3c(O)[nH]c4ccc([N+](=O)[O-])cc34)cc2)cc1`, the growth is 92.4% in the test on SR leukemia; 110% with RPMI-8226 leukemia; 37.1% in the test with OVCAR-8 ovarian; 124% in the test on OVCAR-5 ovarian; 59.8% with OVCAR-4 ovarian; 93.9% with SK-OV-3 ovarian. In addition, the growth with OVCAR-3 ovarian is 24.6%; in the test with HS 578T breast, 39%; in the test on NCI/ADR-RES ovarian, 91.1%; with T-47D breast, 32.6%; with BT-549 breast, 27.5%; with MDA-MB-435 melanoma, 106%. Further, the growth in the test with SW-620 colon is 98.3%; in the test with MCF7 breast, 38.2%; in the test with HCT-116 colon, 85.6%; in the test on HCC-2998 colon it was 66.6%; in the test on KM12 colon it was 18%; in the test on MDA-MB-468 breast it was 30.2%.

For the molecule `CN1C(=O)/C(=C/c2nccs2)SC1=S`, the growth in the test with SR leukemia was 52.3%; in the test on RPMI-8226 leukemia, 97.2%; in the test on OVCAR-8 ovarian, 91.5%; in the test on OVCAR-5 ovarian, 95.6%; in the test on OVCAR-4 ovarian it was 84.1%; with SK-OV-3 ovarian, 105%. The growth was 63.8% in the test with IGROV1 ovarian; 86.5% in the test on HS 578T breast; 93.5% in the test with NCI/ADR-RES ovarian; 45.9% in the test with T-47D breast; 90.2% in the test on BT-549 breast; 83.9% in the test with MDA-MB-435 melanoma. The growth in the test on SW-620 colon was 92.5%; in the test with MCF7 breast, 38.2%; with HCC-2998 colon, 113%; in the test on KM12 colon, 90.2%; in the test on MDA-MB-468 breast it was 65.3%.
